The test system of assay [1] is Zika virus NS2B-NS3 protease (linked construct). The assay is described as follows: Primary screen NINDS Rhodamine qHTS for Zika virus inhibitors (AID 1347160). Note: nearly all actives have a fitted effect of over 55% in size. Note: potency is the fitted concentration of half-maximal effect. A digest of the protocol: (§1)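 Enzyme (25 nM, linked NS2B-NS3) was preincubated 15 min with compound in 10 mM Tris-HCl pH 8.0, 0.01% Tween 20. Rhodamine110 substrate (1.5 microM) was then added and fluorescence read at start and after 15 min.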

Assay [2] is described as follows: Confirmatory screen NINDS Rhodamine qHTS for Zika virus inhibitors (AID 1347161). Note: nearly all actives have a fitted effect of over 60% in size. Note: potency is the fitted concentration of half-maximal effect. The essentials: as §1
(Quantitative high-throughput screening tests each substance at several concentrations.)

Assay [3] in a line: Vero cells viability qHTS for Zika virus inhibitors (AID 1347167). The essentials:
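To flag cytotoxic protease inhibitors, viability is measured by ATP-dependent luminescence (CellTiter Glo) after cells attached overnight receive compound for 24 to 48 hours in DMEM with 4% FBS.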

A short description of assay [4]: qHTS to identify inhibitors of the type 1 interferon - major histocompatibility complex class I in skeletal muscle: primary screen against the NCATS Mechanism Interrogation Plate v5.0 (MIPE) Libary (AID 1347411). Note: nearly all actives have a fitted effect of over 65% in size. Note: potency is the fitted concentration of half-maximal effect. A digest of the protocol:
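Luminescence from CRISPR HiBit-tagged endogenous HLA-B in human myoblasts reported MHC class I level after 24 h of IFN-beta (4 ng/ml) plus compound. Compounds ran as 11-point 1:3 series, top 46 uM final.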

For assay [5], the system named is Zika virus NS2B-NS3 protease (linked). The assay is described as follows: 384 well plate NINDS AMC confirmatory qHTS for Zika virus inhibitors (AID 1347163). Note: nearly all actives have a fitted effect of over 50% in size. Note: potency is the fitted concentration of half-maximal effect. A digest of the protocol:
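Fluorescence at 355/460 nm was read after 25 minutes of cleavage of 30 microM Ac-VKTGKR-AMC at room temperature, in the dark. Before substrate addition, compounds (up to 1 mM final) sat ~15 minutes with 5, 30 or 60 nM linked protease. Signals were normalized to no-enzyme and no-inhibitor wells.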

Assay [6] concerns Zika virus NS2B-NS3 protease (linked construct). The assay is described as follows: 384 well plate NINDS Rhodamine confirmatory qHTS for Zika virus inhibitors (AID 1347164).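 Note: fluorescence from protease cleavage of Ac-LKRR-rhodamine 110 substrate; potency is the fitted concentration of half-maximal effect; nearly all actives have a fitted effect of over 65% in size.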 The essentials: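 Linked protease at a final 5 nM, 30 nM or 60 nM was preincubated ~15 min with compounds, then given 10 microM Ac-LKRR-Rhodamine 110. Fluorescence (ex 485/em 538 nm) after 25 min in the dark at room temperature.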

Assay [7] is described as follows: qHTS to identify inhibitors of the type 1 interferon - major histocompatibility complex class I in skeletal muscle: primary screen against the NCATS LOPAC collection (AID 1347405).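 Note: lytic HiBiT luminescence reporting HLA-B protein level.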 The essentials: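 After 24 h at 37 C with compounds (7-point, 1:4.3 dilutions, 46 uM top final) plus 4 ng/ml IFN-beta, luminescence from lytic HiBiT detection was measured. HLA-B*08:01 in C25cl48 myoblasts carried an endogenous C-terminal HiBiT tag; medium lacked dexamethasone.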

The nature of assay [8]: qHTS for inhibitors of adenylyl cyclases using a fission yeast platform: a pilot screen against the NCATS LOPAC library (AID 1347410). A digest of the protocol: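 S. pombe CHP2027 (AC9-GNAS-PDE4D2) carrying a PKA-repressed fbp1-GFP reporter was exposed to LOPAC compounds (final up to 57 µM) for 18 h at 30C in the dark, in EMM with histidine, lysine and uracil; GFP gain-of-signal read by laser scanning cytometry.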

Results filed as inconclusive are left out. A call without a number means that no potency is given here. The source made the active and inactive calls. Calls come from the whole dose curve; as a rule, active = well fitted curve in the direction sought with a large enough effect; inconclusive = small, poorly fitted or top-dose-only effect, or another doubt; inactive = no such curve, though single readings can be large; an effect the other way counts as inactive or inconclusive.

On to `CNC(=O)c1ccccc1Nc1nc(Nc2ccc(N3CCOCC3)cc2OC)ncc1Cl`, for which, in assay [1], the Potency result was “inactive”.

For `Cc1ccc(C(=O)Nc2cccc(C(F)(F)F)c2)cc1-c1ccc2nc(NCCN3CCOCC3)ncc2c1`, the Potency entry in assay [1], in assay [2] and in assay [3] was “inactive” each time. The Potency in assay [4] was 5.87 µM (active).

As to `O=c1c2ccccc2nc2n1CCc1c-2[nH]c2ccccc12`, the Potency result in assay [1], in assay [5] and in assay [3] was “inactive” each time. Besides, the Potency in assay [2] was 62.2 µM (active); in assay [6] it was 56.2 µM (active). In addition, the compound was classed as inactive in assay [7] and in assay [8].

With `CCNC(=O)Nc1ccc2ncc(Nc3ccc(C)cc3)nc2n1`, the Potency in assay [1] was 35.5 µM (active).

`Nc1cc(C(F)(F)F)c(-c2cc(N3CCOCC3)nc(N3CCOCC3)n2)cn1`: the Potency entry in assay [1] was “inactive”.

As for `O=C(O)C1(Cc2cccc(Nc3nccs3)n2)CCC(Oc2cccc(Cl)c2F)CC1` (stereo not drawn), the Potency in assay [1] is 4.47 µM (active); in assay [2], 3.5 µM (active); in assay [5] it was 3.16 µM (active); in assay [6], 14.1 µM (active). For the same compound, the Potency result in assay [3] and in assay [4] was “inactive” each time.

Take `CC(C)Nc1cc(C(F)(F)F)cc2nc(NC(=O)c3cccnc3)nn12`: the Potency result in assay [1] is “inactive”.

In the case of `O=C(CCCCCCNC(=O)c1cnc(N(c2ccccc2)c2ccccc2)nc1)NO`, in assay [1], the Potency result is “inactive”.

On to `CCCCOc1c(C(=O)c2c(F)cc(C)cc2F)cnc2n[nH]cc12`, for which the Potency entry in assay [1] was “inactive”.

Take `COc1ccc(-c2cc3c(C)nc(N)nc3n(C3CCC(OCCO)CC3)c2=O)cn1` (stereo not drawn): in assay [1], the Potency entry is “inactive”.

In the case of `CCOc1ccccc1OCCNC(C)Cc1ccc(OC)c(S(N)(=O)=O)c1` (stereo not drawn), the Potency result in assay [1] was “inactive”.

For the compound `Cc1nc(N)ncc1-c1nc(N2CCOCC2)c2sc(C(C)(C)O)cc2n1`, the Potency entry in assay [1] is “inactive”.

For the compound `C=CC(=O)Nc1cccc(Oc2nc(Nc3ccc(N4CCN(C)CC4)cc3OC)ncc2Cl)c1`, the Potency result in assay [1] is “inactive”.

Regarding `COC(=O)Nc1nc2ccc(C(=O)c3ccc(F)cc3)cc2[nH]1`, the Potency result in assay [1] was “inactive”.

The record behind these values is PubChem BioAssay (NCATS).
